Bioassay records from PubChem.
esBAF inh – Bmi1 luciferase reporter increase in mESCs, primary screen, esBAF inhibitor project, mouse ES cells, Bmi1 luciferase knock-in, single point | 24 h; 100% = twice the neutral-well signal | reporter increase, % at 12.5 µM | 350,000 compounds, 2% hits; in the data active = activation above about 40%; inconclusive = no clear call, values can overlap the other calls;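 note: 0% = median of the plate's neutral control wells and 100% = double that signal; a rise in the Bmi1 reporter signal indicates esBAF inhibition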
FXN GAA850 act – FXN promoter activators, primary screen, cell-based, luciferase luminescence, HEK293 lucGAA850 | HEK293 lucGAA850 FXN promoter luciferase reporter, 24 h; percent of 10 µM SAHA response | activation, % at 6 µM | 360,000 compounds, 0.56% hits;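 active = activation above the average of all compounds screened plus 3 SD, cutoff fixed separately per campaign, cut at about 7.5% in these data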;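 note: 0% = DMSO wells and 100% = 10 µM SAHA wells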
MITF TRPM1 HTS – activators of MITF-driven TRPM1 promoter reporter, primary screen, cell-based, SK-MEL-5, luciferase, single point. AID 588334, 2011. activation, % at 12.5 µM. 300,000 compounds, 0.75% hits. SK-MEL-5 TRPM1-promoter luciferase, 24 h; % of positive control, neutral wells = 0;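 active = mean activation of at least 80% with every replicate also reaching 80%; inconclusive = mean reaches 80% but some replicate falls short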;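 note: 0% = neutral control wells and 100% = parthenolide positive control wells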
Statin myotox sup – suppressors of statin myotoxicity in C2C12 myotubes, primary screen, cell-based, single point, plate reader | rescue of ATP level, % at 7.49 µM | 330,000 compounds, 0.78% hits | C2C12 myotubes + simvastatin, ATP luminescence, 48 h; scaled: DMSO 0, geranylgeraniol control 100;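 active = mean ATP rescue above about 67%, or every replicate alone reaching that limit, limit read from the data, passing the limit was not always enough; inconclusive = no clear call, values can overlap the other calls; inactive = mean under the limit and some replicate under it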;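 note: myotubes were challenged with 10 µM simvastatin during compound exposure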
Wnt bcat act – Wnt/beta-catenin pathway activators, primary screen, cell-based, plate reader, single point; Wnt/beta-catenin reporter cell assay, activator; activation, % at 9.35 µM; 300,000 compounds, 1.2% hits; in the data active = activation above about 30%, passing the limit was not always enough; inconclusive = no clear call, values can overlap the other calls;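 note: 0% = neutral control wells and 100% = positive control wells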
* = called active by the depositor; ? = inconclusive; . = not tested or not shown. In the library only some 3.3% were active in any assay of this set; here they are far more common.

SMILES	esBAF inh	FXN GAA850 act	MITF TRPM1 HTS	Statin myotox sup	Wnt bcat act
C[C@@H](NC(=O)C[C@H]1C=C[C@H](NC(=O)Nc2ccc3c(c2)OCO3)[C@H](CO)O1)c1ccccc1	11.6	.	.	-7.2	.
O=C(/C=C/c1ccccc1)c1ccc2c(c1)OCCCCO2	.	4.7	91.3*	.	15.4
O=C(/C=C/c1ccc2c(c1)OCO2)c1ccccn1	38.4*	3.2	.	.	-0.8
COc1cc(OC)c2c(c1)O/C(=C\c1ccccc1)C2=O	58.3*	5.1	.	4.8	-1.2
C[C@@H]1CN([C@H](C)CO)S(=O)(=O)c2ccc(-c3ccncc3)cc2O[C@H]1CN(C)C(=O)C1CCC1	.	.	.	-10.3	.
CC(=O)c1ccc(OCc2cc(C(=O)N(C)Cc3nc4c(C)cccc4[nH]3)no2)cc1	-4.1	-2.4	0.9	-3.1	-1.5
CN(C(=O)c1ccco1)c1nc(-c2ccc(Cl)cc2)cs1	34.6	1.6	66.5	-3.6	8.7
CC(=O)Nc1ccc(NC(=O)c2ccccc2F)cc1	16.4	2.0	.	.	19.7
COc1ccc(-c2cc(C(=O)Nc3ccccc3F)on2)cc1	.	0.0	95.0*	.	11.1
O=C(O)/C=C/c1ccc(O)cc1	-2.5	1.1	-7.2	-6.9	-1.8
CCCn1cnc2cc(NCc3ccc(Br)cc3)ccc21	52.1*	5.2	45.8	2.4	1.7
Clc1ccccc1NN=Cc1ccccn1	.	2.4	.	.	59.8*
COc1cccc(OCc2cc(C(=O)N(C)Cc3nc(C)cs3)no2)c1	77.8*	3.8	73.6	-0.5	27.0
C[C@@H]1CN([C@@H](C)CO)C(=O)Cc2cc(NC(=O)Cc3ccccc3)ccc2O[C@H]1CN(C)C(=O)Nc1ccc2c(c1)OCO2	-7.4	.	.	-12.0	.
COc1ccc(NC(=O)Nc2ccc3c(c2)C(=O)N([C@H](C)CO)C[C@@H](C)[C@@H](CN(C)C(=O)c2ccccc2)OCCCC[C@H](C)O3)cc1	-9.1	.	.	39.4	.
C[C@H](CO)N1C[C@H](C)[C@H](CN(C)S(=O)(=O)c2ccccc2)Oc2ncc(-c3cccc(C(=O)N(C)C)c3)cc2C1=O	-3.2	.	.	7.1	.
CC(=O)c1sc(NC(=O)COc2ccc(Cl)cc2C)nc1C	.	0.5	15.2	.	-3.4
O=C(COc1ccccc1[N+](=O)[O-])Nc1ccc2c(c1)CCC2	79.0*	1.7	110.7*	9.9	28.8
O=C(Nc1ccccc1C(=O)NC1CCCCC1)c1ccccc1	-8.1	1.4	0.8	-20.0	-14.1
O=C(/C=C/c1ccc(OC2CSC2)cc1)c1ccccc1	?	-0.5	58.0	-7.1	38.5*
COc1ccc(NC(=O)Nc2ccc3c(c2)C(=O)N([C@@H](C)CO)C[C@H](C)[C@H](CN(C)Cc2ccc(C(=O)O)cc2)OCCCC[C@@H](C)O3)cc1	-3.7	.	.	.	.
Nc1c(-c2ccc(Cl)cc2)cnn1-c1ccccc1	30.9	5.5	92.0*	-34.3	?
O=C(COc1ccc2ccccc2c1)Nc1nc2ccccc2[nH]1	-8.0	0.5	-0.7	-2.0	.
C[C@H](O)C#Cc1cnc2c(c1)C(=O)N([C@H](C)CO)C[C@@H](C)[C@H](CN(C)C(=O)CC1CC1)O2	-1.2	.	.	5.9	.
CCCCCn1cnc2sc(-c3ccccc3)cc2c1=O	81.5*	3.6	106.9*	-49.9	21.9
SMILES	esBAF inh	FXN GAA850 act	MITF TRPM1 HTS	Statin myotox sup	Wnt bcat act
CCCN1C[C@H](C)[C@@H](OC)CN(C)C(=O)c2ccc(NC(=O)C3CC3)cc2OC[C@H]1C	1.2	.	.	-2.7	.
CNC(=O)c1ccsc1NC(=O)c1sc2ccccc2c1Cl	42.8*	4.2	76.8	-19.6	?
C[C@H]1CN([C@@H](C)CO)C(=O)c2cc(C#CCN(C)C)cnc2O[C@H]1CN(C)S(=O)(=O)c1ccccc1	-2.5	.	.	3.6	.
CCC(CC)C(=O)Nc1cccc(/C(C)=N/NC(=O)c2ccccc2Cl)c1	0.7	-2.5	-6.7	111.7*	2.3
O=C1/C(=C/c2ccccc2[N+](=O)[O-])COc2ccccc21	55.7*	-9.7	-82.5	168.6*	-6.6
c1ccc2c(c1)CCOC2CNCCCN1CCCCC1 (stereo not given)	-2.5	0.2	20.9	90.7*	-2.7
O=C(O)CC(CN1C(=O)c2ccccc2C1=O)c1ccccc1 (stereo not given)	-9.7	-0.5	7.2	-11.0	45.5*
CCN(CC)C(=O)CSc1ncnc2sc(-c3ccccc3)cc12	62.8*	7.2	.	-15.7	.
Cc1nc(Cl)sc1C(=O)Nc1ccccc1Cl	-2.7	1.9	.	5.6	1.8
COc1ccc(NC(=O)N[C@H]2CC[C@H](CCn3cc(C4(O)CCCC4)nn3)O[C@H]2CO)cc1	1.5	.	.	6.2	.
CCC1CCCCN1C(=O)C1CC(c2cc(Cl)c(OC)cc2OC)=NO1 (stereo not given)	-0.1	3.4	2.9	2.2	7.0
COc1ccccc1NC(=O)N(C)C[C@@H]1OCc2cn(nn2)CCCC(=O)N([C@@H](C)CO)C[C@@H]1C	-1.3	.	.	-3.3	.
CCCc1cc(C(=O)Nc2cccnc2Cl)no1	9.3	4.4	.	.	9.6
COc1ccc(/C=N/Nc2ccccc2C(=O)O)cc1Cn1cc([N+](=O)[O-])cn1	47.7*	-0.1	12.6	11.0	17.8
COc1ccc(NC(=O)N2CCCc3ccccc32)cc1	41.0*	0.5	23.3	8.9	54.2*
COc1ccc(Nc2cc3n(c(=O)n2)CCc2cc(OC)c(OC)cc2-3)c(C)c1	-2.8	6.6	22.1	1.4	0.0
O=C(Nc1ccc([N+](=O)[O-])cc1)c1cccc([N+](=O)[O-])c1	-0.1	-0.3	.	3.1	39.7*
CCOc1ccc(OCc2ccc(C(=O)NCc3ccncc3)o2)cc1	10.0	4.4	9.7	-13.1	.
Cc1ccc(C(=O)NC(=S)Nc2ccc(N3CCN(C(=O)c4ccco4)CC3)cc2)cc1	-11.4	-2.4	-19.5	-6.8	-3.0
C[C@@H]1CN([C@@H](C)CO)C(=O)c2cc(-c3cccnc3)cnc2O[C@@H]1CN(C)Cc1ccccc1	.	.	.	0.8	.
COC(=O)NNC(=O)COc1ccc(Cl)cc1	-6.4	-1.1	6.7	93.6*	-1.9
Cc1ccc(C(=O)NC2CCCC2)s1	.	1.0	11.8	.	0.2
COc1ccc(C(=O)COC(=O)c2n[nH]c3ccccc23)c(OC)c1	.	3.7	95.9*	24.9	19.9
FC(F)(F)c1ccc(CN2C[C@@H]3C(c4ccc(C(F)(F)F)cc4)C4(c5cccnc5)CC3(C4)[C@H]2c2ccccc2)cc1 (stereo not given in full)	1.9	0.4	-3.7	119.1*	-17.2
COc1ccc(NC(=O)Nc2ccc3c(c2)C(=O)N([C@@H](C)CO)C[C@H](C)[C@@H](CN(C)Cc2ccc(C(F)(F)F)cc2)OCCCC[C@@H](C)O3)cc1	1.6	.	.	-258.2	.
CCc1ccc(C(=O)CCC(=O)Nc2ccc(OC)c(S(=O)(=O)N3CCCCC3)c2)cc1	8.0	0.5	-6.0	7.3	55.5*
Cc1cccc(NC(=S)N/N=C/c2c[nH]c3ccccc23)c1	87.9*	-1.6	-7.7	-30.8	9.6
